Assay results reported in PubChem BioAssay.
Unmarked numbers belong to inactive results. No rule for the calls is given here.

test system: Aerobactin synthetase IucA (Klebsiella pneumoniae hvKP1); test: Biochemical IucA enzyme inhibition primary screen of the Spectrum library (AID 1346200); conditions: malachite green pyrophosphate, A620, at 8 µM, active compounds read low;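 also: 100% = wells without compound and 0% = wells lacking enzyme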

| Compound | activity remaining [%] |
| --- | --- |
| O=C(O)CCCCC1SCC2NC(=O)NC21 (stereo not given) | 121 |
| O=c1cc(-c2ccc(O)cc2)oc2cc(O[C@@H]3O[C@H](CO)[C@@H](O)[C@H](O)[C@H]3O)cc(O)c12 | 101 |
| Nc1ccc(S(=O)(=O)Nc2ncccn2)cc1 | 120 |
| C=C1C2CC[C@@]3(C)[C@H](c4ccoc4)OC(=O)C[C@]13O[C@H]1C[C@H](OC(C)=O)C(C)(C)[C@H](CC(=O)OC)[C@@]21C | 98.7 |
| O=C1[C@H](CCC(O)c2ccc(F)cc2)[C@@H](c2ccc(O)cc2)N1c1ccc(F)cc1 (stereo not given in full) | 122 |
| CNCCc1ccccn1 | 114 |
| Nc1ccc(C(=O)O)cc1 | 124 |
| COC(=O)C[C@@H]1C2(C)C(=O)[C@@H](CC3=C4CC(=O)O[C@@H](c5ccoc5)[C@]4(C)CCC32)[C@H](OC(C)=O)C1(C)C (stereo not given in full) | 112 |
| C[C@H]1CC[C@@H](C(C)(C)O)CC2=C1CC[C@@H]2C | 102 |
| Oc1ccc([C@H]2Oc3cc(O)cc(O)c3C[C@H]2O)cc1 | 113 |
| CCS(=O)(=O)CCn1c([N+](=O)[O-])cnc1C | 124 |
| CC1(C)CC[C@]2(C(=O)O)CC[C@]3(C)C(=CCC4[C@@]5(C)CC[C@@H](O)C(C)(C)C5CC[C@]43C)C2C1 (stereo not given in full) | 118 |
| NC(N)=N/N=C\c1c(Cl)cccc1Cl | 97 |
| NCC(O)CC(=O)O (stereo not given) | 98.6 |
| C[C@@H]1CC[C@@]2(OC1)OC1CC3C4CC=C5C[C@@H](O)CC[C@]5(C)C4CC[C@]3(C)C1[C@@H]2C (stereo not given in full) | 104 |
| CN1CCCN=C1COC(=O)C(O)(c1ccccc1)C1CCCCC1 (stereo not given) | 108 |
| CN1CCN(C(c2ccccc2)c2ccccc2)CC1 | 113 |
| CC1(C)S[C@@H]2[C@H](NC(=O)COc3ccccc3)C(=O)N2[C@H]1C(=O)O | 96.2 |
| C[C@]12CCC3c4ccc(OS(=O)(=O)O)cc4CCC3C1CCC2=O (stereo not given in full) | 122 |
| O=C(O)c1ccc2c(c1)OCO2 | 101 |

| Compound | activity remaining [%] |
| --- | --- |
| Cc1ccc2c(Cl)cc(Cl)c(O)c2n1 | 85.6 |
| Nc1ncnc2nc[nH]c12 | 105 |
| COC1C(O)C(O[C@H]2CC[C@]3(C=O)C4C(CC[C@]3(O)C2)[C@@]2(O)CC[C@H](C3=CC(=O)OC3)[C@@]2(C)C[C@H]4OC(C)=O)OC(C)C1OC(C)=O (stereo not given in full) | 122 |
| CC1(C)C=Cc2c(cc3occ(-c4ccc5c(c4)OCO5)c(=O)c3c2O)O1 | 118 |
| CC(=O)C1CC[C@H]2C3CC[C@H]4C[C@H](O)CC[C@]4(C)C3CC[C@]12C (stereo not given in full) | 93.6 |
| C[C@@H]1O[C@@H](O[C@H]2[C@@H](Oc3cc(O)c4c(c3)O[C@H](c3ccc(O)cc3)CC4=O)O[C@H](CO)[C@@H](O)[C@@H]2O)[C@H](O)[C@H](O)[C@H]1O | 117 |
| COc1cc2c(cc1-c1coc3c4c(c(OC)cc3c1=O)OC(C)(C)C=C4)OCO2 | 110 |
| CCC(=O)O[C@H](CC(=O)O)C[N+](C)(C)C | 107 |
| C#C[C@]1(O)CCC2C3CCc4cc(OC)ccc4C3CC[C@@]21C (stereo not given in full) | 116 |
| CC(=O)OCC(=O)[C@@]1(O)CCC2C3CCC4=CC(=O)CC[C@]4(C)C3[C@@H](O)C[C@@]21C (stereo not given in full) | 85.9 |
| CC12CCC3C(CC3(C)C)C(C)(CCC1=O)O2 (stereo not given) | 119 |
| Cc1c(N(C)CS(=O)(=O)O)c(=O)n(-c2ccccc2)n1C | 97.1 |
| O=C1C=CC2=C3c4cc(O)c(O)cc4C[C@@]3(O)COC2=C1 | 120 |
| CC(=O)N=c1sc(S(N)(=O)=O)nn1C | 86.3 |
| Nc1ccc(S(=O)(=O)Nc2cnc3ccccc3n2)cc1 | 123 |
| CCOC(=O)C(C)(N)Cc1ccc(O)c(O)c1 (stereo not given) | 105 |
| O=C(O)c1cc(=O)c(O)c2c(O)c(O)c(O)cc2c1 | 104 |
| CN(C)CCOC(c1ccccc1)c1ccccc1 (tested in a mixture with another compound) | 117 |
| CC[C@@H](C(=O)C(C)[C@@H](O)[C@H](C)CCc1ccc(C)c(O)c1C(=O)O)C1OC(CC)(C2CC[C@](O)(CC)[C@H](C)O2)C[C@@H]1C (stereo not given in full) | 111 |
| C[C@@H]1CCC2[C@](C)(CO)[C@@H](O)CC[C@]2(C)[C@@]12CC[C@@](CO)(CCO)O2 (stereo not given in full) | 113 |
